This is part of a sample that, as a whole, favours compounds with a hit. Of some 83,000 tested, about 20% had one in any assay.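 The test compound was applied at a single concentration to cells in 96-well plates for 48 hours, and percent growth was recorded.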 Values without a mark were called inactive. Calls of active or inactive are those of the source. Rule for the calls: active = growth percent below 10; inactive = the rest.
Test system: PC-3 prostate
Test: NCI-60 one-dose screen, 48 h (100 = growth as untreated, 0 = no growth, -100 = all killed)
Conditions: 10 µM unless noted

Row | Structure (SMILES) | growth
1 | N#C/C(=C\c1ccc(-c2ccc(Br)cc2)o1)c1nc(-c2ccco2)cs1 | 91.5%
2 | C[C@H]1OC(=O)/C=C/[C@@H](O)[C@@H](O)CCCCCCCC[C@@H]1O | 85.2%
3 | CC[C@]12C=CCN3CC[C@@]4(c5cc([C@H]6CCC(=O)N6)c(OC)cc5N(C)[C@H]4[C@@](O)(C(=O)OC)[C@@H]1OC(C)=O)[C@@H]32 | 95.5% [2.5 µM]
4 | NC1=C(C/C(N)=N\O)C(c2ccccc2Cl)c2c(ccc3ccccc23)O1 (centres undefined) | 74.2%
5 | Cn1cccc1/C=C1/SC(=S)N(CCc2ccc(O)cc2)C1=O | 69%

Test system: SK-MEL-5 melanoma
Test: as above
Conditions: 10 µM unless noted

Row | Structure (SMILES) | growth
6 | COC(=O)[C@]12CC[C@@H](C)[C@H](C)[C@@H]1C1=CC(=O)[C@@H]3[C@@]4(C)C[C@@H](OC(C)=O)[C@H](OC(C)=O)[C@@](C)(COC(C)=O)[C@@H]4C(=O)C[C@@]3(C)[C@]1(C)CC2 | 20%
7 | O=C1c2cccc3cccc(c23)C(=O)N1CC#Cc1ccc2c3c(cccc13)C(=O)N(CCO)C2=O | 90.8%
8 | COc1ccc2c(c1)c(-c1nc(-c3c[nH]c4ncccc34)cs1)cn2CCNC(=O)OC(C)(C)C | 54.2%
9 | COc1ccc(C2c3ccccc3NC(=O)N2C2CCN(C)CC2)c(OC)c1 (centres undefined) | 84.7%
10 | COc1cccc(-c2nn(-c3ccccc3)cc2-c2ccnc(NCCCNS(=O)(=O)c3ccc(Cl)cc3)c2)c1 | 30.8%
11 | CC(CNc1nc(Nc2ccc(Cl)c(Cl)c2)nc(C(Cl)(Cl)Cl)n1)N(C)C (centres undefined) | -56.9% (active)
12 | COc1ccc2c(c1)c1nc3cc(C)c(C)cc3nc1n2CCN(C)C | 45.3%
13 | Oc1cc(/C=C/c2nc(N3CCOCC3)c3cc(Cl)c(Cl)cc3n2)cc(O)c1O | 90%
14 | COC(=O)CCCCCn1c2ccccc2c2c3c(c4c5ccccc5[nH]c4c21)C(=O)N(O)C3=O | 33.1%
15 | NCCn1cc(-c2nc(-c3c[nH]c4ncccc34)cs2)c2ccccc21 | 77.2%
16 | COc1cnc2c(c1)C(=O)c1c-2n(CCCNCCN2CCOCC2)c(=O)c2cc([N+](=O)[O-])ccc12 | -87.8% (active)
17 | CCCCC[C@H]1C/C=C2/C(=O)C=C[C@@H]2C/C=C\CCCC(=O)O[C@@H](CCCCC)C/C=C2/C(=O)C=C[C@@H]2C/C=C\CCCC(=O)O1 | -97.4% (active)
18 | COc1ccc2c(c1)c(-c1nc(-c3c[nH]c4ncccc34)cs1)cn2CCCN1CCCCC1 | -87.6% (active)
19 | CCN(CC)CCCCCCNc1ccnc2cc(Cl)ccc12 | 80.8%
20 | N#Cc1c(-c2ccc(O)cc2)c2c(N)nn(-c3ccccc3)c2[nH]c1=O | 98%
21 | CC(C)(C)c1[nH]nc2c1C(c1cc3ccccc3[nH]c1=O)Nc1cc(C(=O)OCc3ccccc3)ccc1N2 (centres undefined) | 39.3%
22 | c1cnc2[nH]cc(-c3csc(-c4cn(CCCN5CCCCC5)c5ccccc45)n3)c2c1 | -80.1% (active)
23 | COC(=O)[C@]12CC[C@@H](C)[C@H](C)[C@@H]1C1=CC[C@@H]3[C@@]4(C)CC(=O)[C@H](OC(=O)c5ccco5)[C@@]5(C)COC(=C45)C[C@@]3(C)[C@]1(C)CC2 | -46.1% (active)
24 | O=C1/C(=C\C(Cl)=C/c2ccc([N+](=O)[O-])cc2)SC(=S)N1CCc1ccc(O)cc1 | -78.9% (active)
25 | O=c1c(CNc2ccc(S(=O)(=O)Nc3ncccn3)cc2)coc2ccccc12 | 95.9%
26 | CCN(CC)CCCCCNc1cc(OC(=O)c2ccccc2)cc2cccnc12 | 138%
27 | COc1cc2nc(Cl)nc(Nc3cccc(C(=O)/C=C/c4ccc(F)cc4)c3)c2cc1OC | 73.4%
28 | CN1CCN(CCOc2ccc(-c3cnc4c(-c5ccccc5F)cnn4c3)cc2)CC1 | 35%
29 | CN(C)CCCC1(c2ccc(F)cc2)OCc2cc(-c3ccc(C(F)(F)F)nc3)ccc21 (centres undefined) | 75.3%
30 | Cn1cc(-c2nc(-c3c[nH]c4ncccc34)cs2)c2cc(Cl)ccc21 | 83.3%
31 | CCC(CC)C(=O)OC(C)COc1ccc(C(C)(C)C)cc1 (centres undefined) | 98.7%
32 | NCCNc1nc(-c2ccccc2)nc2nc(-c3ccccc3)oc12 | 89.2%
33 | N#C/C(=C\c1ccc(-c2ccc(Br)cc2)o1)c1nc(-c2ccco2)cs1 | 85%
34 | C[C@H]1OC(=O)/C=C/[C@@H](O)[C@@H](O)CCCCCCCC[C@@H]1O | 98%
